MCF10A rerep: induces DNA re-replication in MCF 10a normal breast cells. MCF 10A DNA re-replication, Hoechst nuclear intensity, 48 h. Potency, µM (doses to about 46.1 µM), actives largely listed as activators. 350,000 tested, 2.9% active; further: nearly all actives have a fitted effect of over 50% in size
KCNH2 3.1 block: inhibitors of human KCNH2 3.1 potassium channel isoform | U2OS KCNH2 3.1, thallium flux FluxOr; active compounds read low | activity change, % (tested at about 1.8 µM) | 340,000 tested, 0.95% active | AID 720553;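 active means maximum activity change below -70%; inconclusive means maximum activity change from -70% to -50%; inactive means maximum activity change above -50%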;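 further: thallium influx rate constant from kinetic fluorescence after stimulation buffer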
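Thallium flux read-out: FluxOr dye with Red40 quencher in HBSS/HEPES, 45 min at RT. Rate constants from kinetic reads were normalized to positive and negative DMSO controls. Cells: U2OS virally expressing the 3.1 isoform.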
KB-V1 MDR tox: kills drug-selected multidrug resistant KB-V1 cells; KB-V1 MDR cells viability, CellTiter-Glo, 72 h; Potency, µM (doses to about 46.1 µM), most hits filed as cytotoxic; 400,000 tested, 3.4% active; AID 1347076; further: nearly all actives have a fitted effect of over 60% in size
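Compound-treated KB-V1 multidrug-resistant cells, 72 h, 37 degrees C; viability by CellTiter-Glo. Fitted qHTS curves give the values.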
SW480 rerep: DNA re-replication induction in SW480 cells; 340,000 tested, 1.8% active; SW480 DNA re-replication, Hoechst DNA content imaging, 48 h; AID 624297; Potency, µM (highest dose often 46.1 µM), actives largely listed as activators; further: nearly all actives have a fitted effect of over 55% in size
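Treated cells incubate 48 hr (37 C, 5% CO2), are stained 40 min with Hoechst, and nuclear fluorescence is enumerated; a rise in nuclei with high DNA signal marks re-replication.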
KB-3-1 tox: kills parental KB-3-1 adenocarcinoma cells. KB-3-1 viability, CellTiter-Glo ATP luminescence, 72 h. Potency, µM (highest dose often 46.1 µM), hits mostly cytotoxic. 400,000 tested, 1.4% active. AID 1347075; further: nearly all actives have a fitted effect of over 60% in size
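Multi-concentration cytotoxicity screen in KB-3-1 cells grown in DMEM lacking phenol red with 10% FBS. After 72 h at 37 °C with compound, ATP-dependent luminescence was recorded.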
KCNH2 WT inh: KCNH2 (human, wildtype) channel inhibition | activity change, % at 1.84 µM | 340,000 tested, 0.37% active | U2OS, BacMam KCNH2, thallium flux FluxOr; active compounds read low;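 active means maximum activity change below -70%; inconclusive means maximum activity change between -70% and -50%; inactive means maximum activity change above -50%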
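U2OS cells were transduced with wild-type KCNH2 virus (2.03 x 10^8 / mL) for 4 h at room temperature, then cultured overnight at 37 C. Thallium flux was read with FluxOr dye. Rate constants were normalized to DMSO controls.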
Hits are given with their value; 0 = inactive; ? = inconclusive; - = not tested or not shown; [ ] = remark or other dose. Sampled rows, rich in hits. Any-hit rate of the full collection: about 7.6%. Unless noted, the call rests on the fitted dose curve; in most records, active means well fitted curve in the direction sought with a large enough effect; inconclusive means small, poorly fitted or top-dose-only effect, or another doubt; inactive means no such curve, though single readings can be large; an effect the other way counts as inactive or inconclusive.

SMILES | MCF10A rerep | KCNH2 3.1 block | KB-V1 MDR tox | SW480 rerep | KB-3-1 tox | KCNH2 WT inh
O=C(NCc1ccccc1)c1c[nH]c2cc3c(cc2c1=O)OCCO3 | 0 | 0 | 0 | 0 | 0 | 0
Cc1cc(Cl)n2nc(C)c(-c3ccc(Cl)cc3)c2n1 | 16.4µM | 0 | 0 | ? | 0 | 0
CCCCCNC1=CC(=O)CC(c2ccccc2)C1 (stereo unspecified) | ? | 0 | 14.6µM | ? | ? | 0
O=C(Nc1cccc(OC(F)(F)F)c1)C1Cc2c(-c3ccccc3Oc3ccccc3)ccnc2O1 (stereo unspecified) | - | - | 0 | - | 0 | -
COc1ccc(S(=O)(=O)Nc2cccc(S(=O)(=O)NC3=NCCC3)c2)cc1[N+](=O)[O-] | 0 | 0 | 0 | 0 | 0 | 0
CCOC(=O)C1=C(C)OC(=Cc2ccccc2)C1=O | - | 0 | 0 | - | 0 | 0
COc1cc(NC(=O)c2csc(-c3ccncc3)n2)cc(C(=O)Nc2cccc(C(F)(F)F)c2)c1 | 0 | -118 | ? | 0[9.22 µM] | 0 | ?
COc1ccccc1OCCN(C#N)c1nc(N(C)C)nc(N(C)C)n1 | 0 | -84 | 0 | 0 | 0 | 0
O=C(COC(=O)CCSc1ccccc1)Nc1ccccc1Br | 0 | 0 | ? | 0 | 0 | 0
CCOC(=O)c1cc(C)sc1NC(=O)CSc1nnnn1C | 0 | 0 | 0 | 0 | 0 | 0
O=C(NNC(=O)C1CCN(S(=O)(=O)c2ccccc2)CC1)c1ccccc1O | 0 | 0 | 0 | ? | 0 | 0
O=C(CCN1C(=O)/C(=C/c2cccs2)SC1=S)N1CCCCC1 | ? | 0 | ? | 23.1µM | ? | 0
O=C(CN1C(=O)NC2(CCCCCC2)C1=O)c1ccc(Cl)cc1 | 0 | 0 | 0 | 0 | 0 | 0
COc1cc(OC)cc(C(=O)Nc2nc(CC(=O)NCc3ccc(F)cc3)cs2)c1 | ? | 0 | ? | ? | ? | 0
CCCCN1C(=O)/C(=C2/Sc3ccccc3N2C)S/C1=N\c1ncn[nH]1 | 0 | 0 | ? | 15µM | ? | 0
O=C(c1cccs1)n1nc(-c2ccccc2)nc1NCc1ccc(F)cc1 | 0 | 0 | 13µM | 0 | ? | 0
COC1=CC(=O)c2c(ccc3ncnc(N)c23)C1=O | 0 | 0 | 1.84µM | ? | 2.06µM | 0
Cc1ccc(S(=O)(=O)Nc2ccccc2CNc2ccccn2)cc1 | 0 | 0 | 21µM | 0 | ? | 0
CC(=O)NCCN1C(=O)C2C3c4ccccc4C(c4ccccc43)C2C1=O (stereo unspecified) | 0 | 0 | ? | 0 | 0 | 0
CC1CCN(Cc2c(C#N)c3ccccc3n2C)CC1 | 0 | 0 | 0 | 0 | 0 | 0
COc1ccc(OC)c(/C=C2\N=C(c3ccccc3)OC2=O)c1 | 0 | 0 | 0 | 0 | 0 | 0
Cc1ccccc1CS(=O)(=O)c1nnc([C@H](Cc2ccccc2)NC(=O)OC(C)(C)C)o1 | ? | 0 | ? | ? | 0 | 0
O=C1N/C(=C/c2ccc(Br)cc2)C(O)=C1C=NCc1ccccc1 | ? | 0 | ? | ? | 4.61µM | 0
CCCc1cc(=O)n2nc(N3CCC(C(=O)N4CCN(c5ccc(OC)cc5)CC4)CC3)sc2n1 | 0 | 0 | 0 | 0 | 0 | 0
Cc1cccc2cc(C#N)c(SCC(=O)N3CC(=O)Nc4ccccc43)nc12 | 0.65µM | 0 | ? | 7.3µM | 0.82µM | 0
SMILES | MCF10A rerep | KCNH2 3.1 block | KB-V1 MDR tox | SW480 rerep | KB-3-1 tox | KCNH2 WT inh
CN(C)/C=N/c1ncc(C(=O)OC(C)(C)C)s1 | 0 | 0 | 0 | 0 | 0 | 0
CCNC(=S)N1CCN(C(=O)C(Cc2ccccc2)NC(C)=O)CC1 (stereo unspecified) | 0.65µM | 0 | 0 | 0 | 0 | 0
O=C(CCc1ccccc1)Nc1ccc(Cl)cn1 | 5.8µM | 0 | ? | 6.5µM | 5.8µM | 0
CC(=O)Nc1ccc(N2CCCCC2)c(C(=O)Nc2cccc(C)c2)c1 | ? | 0 | 7.3µM | 0 | 0 | 0
O=C(NCc1ccncc1)[C@@H]1CCCN1C(=O)[C@@H]1CCCN1C(=O)c1ccccc1 | - | - | 0 | - | 0 | -
CCSc1nc2c(c(=O)n(C)c(=O)n2C)n1Cc1ccc(Cl)cc1 | 0 | 0 | 13µM | 0 | 0 | 0
Cn1c2ccccc2c(=O)c2ccc(Cl)cc21 | - | 0 | 13µM | - | ? | 0
CCCCN(CCCC)CCCN1CC(=O)N2[C@@H](Cc3c([nH]c4ccccc34)C2(C)C)C1=O | 0 | 0 | 0 | 0 | 0 | 0
COc1cc(OC)c2c(-c3ccccc3)cc(=O)oc2c1C(CCN1CCOCC1)c1ccc2c(c1)OCO2 (stereo unspecified) | ? | 0 | 0 | 0[9.22 µM] | 0 | 0
Cn1cccc1C(=O)NC(=O)COC(=O)CNC(=O)CNC(=O)c1ccc(Cl)cc1Cl | 0 | 0 | 0 | 0 | 0 | 0
COc1cccc(CNC(=O)C2CC(=O)N(C3CCCCC3)C2)c1 (stereo unspecified) | 0 | 0 | 0 | 0 | 0 | 0
Cn1nc(C(=O)OCC(=O)c2ccc(Cl)cc2)c2ccccc2c1=O | 0 | 0 | 0 | 0 | 0 | 0
Clc1ccc(C2=C3CCCCn4c(-c5ccccc5)c[n+](c43)C2)cc1 | ? | 0 | 0 | 0 | ? | 0
CCOC(=O)C1CCCN(CC(=O)Nc2cccc(C(C)=O)c2)C1 (stereo unspecified) | 0 | 0 | 0 | 0 | 0 | 0
CCCN(CCC)S(=O)(=O)c1ccc(C(=O)Nc2nc3c(s2)CCc2ccccc2-3)cc1 | 0 | 0 | 0 | 0 | 9.2µM | 0
CC1CC(C)CN(C(=O)CCc2ccccc2)C1 (stereo unspecified) | 0 | 0 | 0 | 0 | 0 | 0
O=C(c1cc(-c2cccc(O)c2)on1)N1CCN(C(c2ccccc2)c2ccccc2)CC1 | 6.5µM | 0 | ? | 0 | 18µM | 0
Cc1[nH]c2ccccc2c1/C=C/C(=O)c1ccccc1 | 21µM | -86 | ? | 18µM | ? | 0
Cc1cccn2c(=O)c3cc(C(=O)NCC4CCCO4)c(=N)n(CC4CCCO4)c3nc12 (stereo unspecified) | 4.6µM | 0 | 0 | 3.7µM | 0 | 0
NCCCn1c(C(=O)c2cc(Cl)c(N)c(Cl)c2)c2ccc([N+](=O)[O-])cc2[n+]1[O-] | 0 | 0 | 0 | 1.03µM | ? | 0
Cc1ccc(Nc2nc(CSc3nnnn3C)cs2)cc1 | 0 | 0 | 23.1µM | 0 | 0 | 0
Cc1ccc(Nc2nc(-c3cccnc3)nc3ccccc23)cc1 | 15µM | 0 | ? | 9.2µM | ? | 0
CCc1ccc(NC(=O)COC(=O)c2ccccc2OCC(=O)N(C)C)cc1 | - | - | 0 | - | 0 | -
COc1ccc(-c2oc3ccc(-c4ccc(OC)nc4)cc3c2-c2ccc(OC)cc2)cc1 | 6.5µM | 0 | 0 | ? | 0 | 0
CC(Nc1nc(-c2ccccc2)nc2ccccc12)c1ccccc1 (stereo unspecified) | ? | 0 | 0 | 0 | ? | 0
Cc1nn(Cc2ccc(Cl)c(Cl)c2)c(C)c1NC(=O)c1cc(-c2ccc3c(c2)OCO3)on1 | 5.8µM | 0 | 0 | 16.4µM | ? | 0
CCOc1ccc(NC(=O)CCN2CCN(c3ccccc3F)CC2)cc1 | ? | 0 | ? | 18µM | ? | 0
OC1(c2ccccc2)C/C(=N\n2cnnc2)C=C1c1ccccc1 (stereo unspecified) | 0 | 0 | 0 | 0 | 0 | 0
